Common to all, as to assay: NCI-60 one-dose screen, 48 h (100 = growth as untreated, 0 = no growth, -100 = all killed)
What all share (conditions): 10 µM unless noted

The test system of assay [1] is SR leukemia.
Assay [2] deals with RPMI-8226 leukemia.
Assay [3] relates to OVCAR-8 ovarian.
Assay [4] has as its system OVCAR-5 ovarian.
Assay [5] deals with SK-OV-3 ovarian.
Assay [6] relates to IGROV1 ovarian.
For assay [7], the system named is OVCAR-3 ovarian.
The subject of assay [8] is HS 578T breast.
Assay [9] concerns NCI/ADR-RES ovarian.
Assay [10] deals with T-47D breast.
For assay [11], the system named is BT-549 breast.
Assay [12] relates to MDA-MB-435 melanoma.
In assay [13] the test system is SW-620 colon.
The test system of assay [14] is MCF7 breast.
The test system of assay [15] is HCT-116 colon.
The test system of assay [16] is HCC-2998 colon.
Assay [17] relates to KM12 colon.
Assay [18] deals with OVCAR-4 ovarian.

The panel holds about 83,000 compounds, 20% with a hit somewhere; the sample as a whole holds those more often.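 Values shown are percent growth following 48 h exposure of cells in 96-well plates to a single concentration of compound; below 10 was considered active.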 Values without a mark were called inactive. Calls of active or inactive are those of the source.

In the case of `C=C(C)[C@@H]1CC[C@]2(C(=O)NC3CCCCC3)CC[C@]3(C)[C@H](CC[C@@H]4[C@@]5(C)CC[C@H](N)C(C)(C)[C@@H]5CC[C@]43C)[C@@H]12`, the growth was 1.36% (active) in assay [1]; 39% in assay [2]; 101% in assay [3]; 115% in [4]; 117% in [5]; 113% in [6]. Further, the growth is 101% in [7]; 95.8% in assay [8]; 97.5% in assay [9]; 80.6% in assay [10]; 106% in assay [11]; 98% in assay [12]. Further, the growth in assay [13] is 75.4%; in assay [14] it was 24.5%; in assay [15], 7.83% (active); in assay [16], 92.1%; in assay [17], 95.8%.

Consider `O=C1[C@@H]2Cc3c([nH]c4ccccc34)[C@@H](c3ccc(Cl)cc3)N2C(=O)CN1C1CCN(Cc2ccccc2)CC1`, for which the growth was -25.3% (active) in [1]; 18.9% in assay [2]; 43.9% in assay [3]; 90.1% in assay [4]; 49.1% in assay [18]; 80.5% in [5]. Further, the growth in assay [6] is 29%; in assay [8] it was 65.9%; in [10] it was 81.7%; in assay [11], 77.6%; in assay [12], 64.2%; in [13], 65.9%. The growth in [14] was 19%; in assay [15], 9.43% (active); in assay [16], 43.9%; in [17] it was 50.4%.

For `Cc1cc(NS(=O)(=O)c2ccc(NC(=O)CSc3nc4ccccc4c(=O)n3-c3ccccc3)cc2)no1`, the growth was 97.9% in assay [1]; 110% in [2]; 102% in [3]; 92.7% in [4]; 106% in [5]; 97.6% in assay [6]. Besides, the growth in [7] was 109%; in assay [8] it was 93.3%; in assay [9], 102%; in assay [10], 90%; in assay [11], 97.1%; in assay [12], 98%. In addition, the growth in assay [13] is 98.9%; in [14] it was 91.4%; in [15] it was 94.6%; in [16], 96.9%; in assay [17] it was 94.5%.

As to `Clc1ccc2[nH]cc(-c3nn4cc(-c5cccnc5)nc4s3)c2c1`, the growth in assay [1] is 109%; in [2] it was 86.9%; in assay [18] it was 105%; in assay [5] it was 91%; in [6], 87.9%; in assay [8], 93.6%. Further, the growth was 102% in assay [9]; 71.5% in [10]; 110% in assay [11]; 101% in assay [12]; 104% in assay [13]; 72.3% in assay [14]. For the same compound, the growth in assay [15] is 99.8%; in [16] it was 117%; in assay [17] it was 98%.

As for `C#CCOc1ccccc1/C=N/Nc1nc(-c2ccc(Cl)cc2)cs1`, the growth was 101% in assay [1]; 91.5% in assay [2]; 92.3% in [4]; 87.8% in assay [18]; 93.9% in assay [5]; 77.8% in [6]. Besides, the growth in assay [7] was 98.8%; in assay [8], 99.6%; in [9] it was 94.2%; in [11] it was 128%; in assay [12], 104%; in [13], 93.4%. The growth in assay [14] was 77.5%; in assay [15], 90.7%; in assay [16] it was 120%; in assay [17], 91.4%.

Take `O=C1Nc2ccccc2/C1=C/c1ccc(OCC(=O)c2ccccc2)cc1`: the growth in [1] was 101%; in assay [2], 95%; in [4], 102%; in assay [18], 96.5%; in [5], 102%; in assay [6] it was 102%. The growth was 93.9% in assay [8]; 98.2% in [9]; 97.6% in [10]; 118% in assay [11]; 102% in [12]; 102% in [13]. Besides, the growth in assay [14] is 88.7%; in [15], 94.4%; in [16], 105%; in assay [17], 99.9%.

As to `CC(Nc1c(C#N)cnc2ccc(-c3cncc(-c4n[nH]c(=O)o4)c3)cc12)c1ccccc1` (stereo unspecified), the growth was 6.62% (active) in assay [1]; 10.5% in assay [2]; 26% in assay [4]; -5.14% (active) in assay [18]; 3.52% (active) in assay [5]; -20% (active) in assay [6]. The growth in [7] was 3.98% (active); in [8] it was -22.2% (active); in assay [9], 67.7%; in assay [10], 13.1%; in assay [11], -20.1% (active); in assay [12], 24%. The growth in [13] is 18.7%; in assay [14] it was 8.39% (active); in [15] it was 0.0701% (active); in assay [16], 25.8%; in assay [17] it was 17.1%.

`CC(=O)OCCCCN1C=C/C(=C\C(=O)n2ccc3ccccc32)c2ccccc21`: the growth in assay [1] was 88.7%; in assay [2], 98.3%; in assay [4] it was 102%; in [18] it was 85.5%; in [5], 97.6%; in [6], 83.3%. For the same compound, the growth is 100% in assay [7]; 102% in [8]; 109% in assay [9]; 92.7% in assay [10]; 113% in [11]; 106% in [12]. For the same compound, the growth is 98.4% in assay [13]; 90.4% in assay [14]; 103% in [15]; 112% in [16]; 97.7% in [17].

For `COc1cccc2c1C=CC1(O2)Oc2cccc(OC)c2C=C1C` (stereo unspecified), the growth was 12.8% in assay [1]; 18.9% in assay [2]; 29.6% in [4]; 85.3% in assay [18]; 65.5% in assay [5]; 27.9% in assay [6]. Further, the growth is 20.8% in assay [8]; 4.87% (active) in assay [9]; 45.7% in assay [10]; 25.1% in assay [11]; -10.1% (active) in [12]; 30% in [13]. The growth in assay [14] was 13.1%; in [15] it was 14%; in assay [16], 15.8%; in [17], 20.5%.

Turning to `CC1CCN(CC(=O)Nn2c(COc3ccccc3)nc3ccccc3c2=O)CC1`, the growth in [1] is 30.5%; in assay [2], 76.8%; in [4] it was 101%; in assay [18], 94.9%; in assay [5], 77%; in assay [6], 73.1%. Further, the growth is 94.8% in assay [7]; 86.1% in assay [8]; 71.6% in assay [9]; 67.8% in assay [10]; 97.9% in assay [11]; 5.85% (active) in assay [12]. Also, the growth is 57.2% in assay [13]; 42.4% in [14]; 81.9% in [15]; 89.9% in assay [16]; 45% in assay [17].

Take `CNC(=O)c1cc(-n2ccc3cc(NC(=O)Nc4ccc(N5CCN(C)CC5)c(C(F)(F)F)c4)ccc32)ccn1`: the growth in assay [1] was -32.6% (active); in [2], -11.2% (active); in assay [4], 90%; in [18], 84.5%; in [5] it was 105%; in assay [6], 91.9%. Moreover, the growth in [8] was 67%; in assay [9], 98%; in assay [10] it was 87.4%; in assay [11] it was 95.1%; in assay [12], 22.5%; in assay [13] it was 21.5%. The growth is -23.9% (active) in assay [14], -17.4% (active) in assay [15], 92.3% in assay [16] and 30.5% in assay [17].

In the case of `C#CCOc1ccccc1C(OC(=O)c1ccccc1)C(=O)NC(C)(C)C(C)(C)C` (stereo unspecified), the growth in assay [1] was 64.7%; in [2], 74%; in [4] it was 102%; in assay [18], 85.9%; in [5], 95.8%; in [6], 68.9%. Moreover, the growth is 99.9% in assay [7]; 91.1% in assay [8]; 87% in assay [9]; 73.5% in assay [10]; 85% in [11]; 96.9% in assay [13]. The growth in assay [14] is 79.9%; in assay [15] it was 60.5%; in assay [16] it was 96.1%; in assay [17], 92.7%.

Consider `Cc1c(C(=O)/C=C/c2ccc(Cl)cc2)nnn1-c1ccc2oc(=O)ccc2c1`, for which the growth was 91% in assay [1]; 54.2% in assay [2]; 97.9% in assay [4]; 105% in assay [18]; 106% in assay [5]; 102% in assay [6]. Moreover, the growth in assay [8] is 109%; in assay [9] it was 88.4%; in assay [10], 85.5%; in [11], 109%; in assay [12] it was 99.7%; in assay [13], 97.7%. Further, the growth in assay [14] is 42.2%; in assay [15], 88.5%; in assay [16], 104%; in [17] it was 99.8%.

Take `CCCCCCNC(=O)Oc1ccc(/C(=C(/C)c2ccc(OC)cc2)c2ccc(OCCN3CCCCCC3)cc2)cc1`: the growth in assay [1] was -6.81% (active); in assay [2], -2.43% (active); in assay [4], 61.1%; in [18], 47.1%; in assay [5] it was 66.1%; in [6] it was 47%. Moreover, the growth is 9.93% (active) in assay [8]; 48.2% in [9]; -19.1% (active) in [10]; 70.3% in [11]; 24.1% in assay [12]; -41.4% (active) in [13]. The growth was -30.3% (active) in [14], -86.6% (active) in assay [15], 24.4% in assay [16] and 16.7% in [17].

For the compound `CN(C)c1cccc2c(S(=O)(=O)Nc3cccc(-c4csc(NC(=O)CCCCCN5CCN(CCO)CC5)n4)c3)cccc12`, the growth in assay [1] was -9.78% (active); in assay [2], 47.2%; in assay [18], 92.4%; in assay [5], 107%; in assay [6], 86.1%; in assay [8], 85.1%. For the same compound, the growth in [9] was 103%; in assay [10], 82.7%; in assay [11], 87.5%; in [12] it was 65.6%; in assay [13], 98.4%; in [14], 35.8%. The growth in [15] was 36.2%; in assay [16], 90.3%; in [17], 88.6%.

For the compound `Cc1ccc(C)c(NC2=C(Cl)C(=O)c3nc(C)ccc3C2=O)c1`, the growth in assay [1] is 1.99% (active); in assay [2], -41.9% (active); in assay [4], -71.8% (active); in assay [18] it was -96% (active); in assay [5] it was 93%; in assay [6], -66.8% (active). The growth in assay [7] is -97.4% (active); in [8], -24.8% (active); in assay [9], -6.86% (active); in [10], -58% (active); in assay [11], -5.46% (active); in assay [12] it was -82.4% (active). The growth is -49.2% (active) in assay [13]; -58.5% (active) in [14]; -74.1% (active) in assay [15]; 17.7% in assay [16]; 36.7% in assay [17].

Take `O=C(Nc1ccc(N=Cc2c(O)[nH]c3ccccc23)cc1)Nc1ccc(S(=O)(=O)Nc2ncccn2)cc1`: the growth in [1] is 96.4%; in assay [2], 107%; in assay [4], 130%; in [5], 114%; in [6], 112%; in [7] it was 117%. Also, the growth was 103% in [8]; 106% in [9]; 92.2% in assay [10]; 103% in assay [11]; 101% in assay [12]; 103% in assay [13]. For the same compound, the growth in assay [14] was 85%; in [15], 92.7%; in [16], 109%; in assay [17] it was 50.9%.
